Source: PubChem
This excerpt belongs to a sample that is enriched for hits.
Chlamy TAG: increases triacylglycerol in Chlamydomonas reinhardtii | Chlamydomonas reinhardtii TAG, Nile Red fluorescence, 72 h | calls only at 10 µM (by protocol) | actives 0.84% (n = 44,000); call rule not given here;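 also: hits raise Nile Red signal meaning more stored TAG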
Of the large screens only hits and unclear results are named; the others gave an inactive call.

COc1ccccc1CC(=O)NC12CC3CC(CC(C3)C1)C2	none
Cc1ccc(OCCCC(=O)Nc2ccc(OCc3ccccc3)cc2)cc1	none
CCC(Oc1ccccc1)C(=O)Nc1ccc(F)cc1F (centres undefined)	none
CC1CCC(N2CCN(Cc3ccccc3)CC2)CC1 (centres undefined)	Chlamy TAG active
Oc1ccccc1CNCCC12CC3CC(CC(C3)C1)C2	Chlamy TAG active
O=[N+]([O-])c1ccccc1S(=O)(=O)N1CCN(C2CCCCC2)CC1	none
Cc1ccc2nc(NC(=O)C3CC3)sc2c1	Chlamy TAG active
CCN(CC)S(=O)(=O)c1ccc(Cl)c(C(=O)Nc2nnc(-c3ccccc3)s2)c1	none
Cc1cc(C)n(CC(O)COc2ccc(C(C)C)c(C)c2)n1 (centres undefined)	none
Cc1cc(Br)ccc1OCCN1CCN(C)CC1	none
O=[N+]([O-])c1ccccc1-c1ccc(CN2CCCCCC2)o1	none
Cc1ccc(CN2CCCC(CO)C2)cc1 (centres undefined)	Chlamy TAG active
CC(C)CCNC(=O)c1ccco1	none
O=C(CN1CCOCC1)NC12CC3CC(CC(C3)C1)C2	none
C(#CC12CC3CC(CC(C3)C1)C2)CN1CCOCC1	Chlamy TAG active
CC(C)(Oc1ccc(Cl)cc1)C(=O)Nc1ccccc1Cl	none
Cc1ccc(NC(=O)c2cnccn2)cc1Cl	none
Cc1ccc(S(=O)(=O)NCCCN2CCOCC2)cc1	none
Cc1ccc(C(=O)N2CCN(CCNC(=O)C(=O)Nc3ccc(Br)cc3)CC2)cc1	none
COc1ccc2c(c1)C(C)=CC(C)(C)N2	none
O=C(NCCc1ccc(Cl)cc1)c1ccco1	none
CCC(C)c1ccccc1OCCOCCN1CCCC1 (centres undefined)	none
Cc1ccc(C(=O)Nc2ccccc2C(=O)O)cc1S(=O)(=O)N1CCOCC1	none
Cc1nnc(NC(=O)c2cccnc2)s1	none
CSc1ccc(CN2CCN(C=O)CC2)cc1	none
Cc1onc(-c2c(F)cccc2Cl)c1C(=O)Nc1ccc(Cl)cc1F	none
COc1cc(CNC2C3CC4CC(C3)CC2C4)cc(OC)c1 (centres undefined)	none
O=c1c(Cc2cc([N+](=O)[O-])ccc2O)c(O)nc2n1CCCS2	none
NC(=O)c1cc(NC(=O)c2ccc([N+](=O)[O-])cc2)ccc1N1CCOCC1	none
CCc1ccc(OCCOCCN2CCOCC2)cc1	Chlamy TAG active
COc1ccccc1N1CCN(C2CCN(CC3CC4C=CC3C4)CC2)CC1 (centres undefined)	Chlamy TAG active
COc1cccc(N2CCN(C3CCC(C)C3)CC2)c1 (centres undefined)	none
O=C(CN1CCCCC1)NCC12CC3CC(CC(C3)C1)C2	Chlamy TAG active
Cc1ccc(OCCN2CCCC2)cc1C	none
O=[N+]([O-])c1ccc(OCCCCN2CCCCC2)cc1	none
Cc1c(N/C=C/C(=O)c2cccs2)c(=O)n(-c2ccccc2)n1C	Chlamy TAG active
Cc1ccc(NC(=O)c2ccncc2)c(NC(=O)c2ccncc2)c1	none
O=C(Nc1ccc([N+](=O)[O-])cc1)c1cccc(Cl)c1Cl	Chlamy TAG active
O=[N+]([O-])c1ccc(CN2CCC(N3CCCCC3)CC2)cc1	none
C=C(C)[C@@H]1CC=C(CN2CCC(O)CC2)CC1	none
CC(=O)N1CCN(C2CCCCCC2)CC1	none
CCCOc1ccc(C(O)=C2C(=O)C(=O)N(CCCN(C)C)C2c2cccs2)cc1 (centres undefined)	none
COCCNS(=O)(=O)c1cc(Cl)ccc1OC	Chlamy TAG active
Cc1ccc(OCCCn2ccnc2)c(Br)c1	Chlamy TAG active
Clc1ccc(OCCCN2CCOCC2)cc1	none
COc1cc(NC(=O)CSCc2ccccc2)c(C(=O)O)cc1OC	none
N/C(=N\O)c1ccc(NC(=O)c2ccco2)cc1	none
COc1ccc(CN2CCC(C(=O)NCCN3CCOCC3)CC2)cc1OC	none
CCOc1cccc(OCCN2CCOCC2)c1	none
O=C(Nc1cccnc1)c1ccc(S(=O)(=O)c2ccc(Cl)cc2)cc1	Chlamy TAG active
COc1ccccc1OCCCOc1cccc(C=O)c1	none
CCOc1ccc(C(=O)Nc2cccc([N+](=O)[O-])c2)cc1Cl	none
Cc1cccc(NC(=O)CSc2ccccc2)c1C	none
CCOc1ccc(C(=O)NCCCN(C)C)cc1	none
CC1CN(CC(O)COc2ccc(Cl)cc2Cl)CC(C)O1 (centres undefined)	none
c1ccc(-c2ccccc2OCCCN2CCOCC2)cc1	none
Cc1ccc(NC(=O)C2CC=CCC2C(=O)O)c(Br)c1 (centres undefined)	none
CC(C)NC(=O)c1ccccc1NC(=O)c1ccc(F)cc1	none
COc1cc(OC)cc(C(=O)Nc2nnc(C)s2)c1	none
O=Cc1cc(Br)ccc1OCc1cccc(F)c1	none
CS(=O)(=O)N(Cc1ccccc1Cl)c1ccc(C(=O)Nc2cccnc2)cc1	none
CCCCOc1ccc(N2C(=O)CC(NCCc3ccc(OC)cc3)C2=O)cc1 (centres undefined)	none
Cc1cc(OCCCN2CCN(C)CC2)ccc1C(C)C	none
Cc1ccccc1C(=O)Nc1cccc(NC(=O)c2ccc(C)c([N+](=O)[O-])c2)c1	none
CN1CCC(N(C)Cc2cc(Cl)ccc2O)CC1	Chlamy TAG active
Clc1ccc(Cl)c(OCCCCN2CCNCC2)c1	Chlamy TAG active
COc1cc(C)c(S(=O)(=O)NCCN2CCOCC2)cc1C	none
COc1ccccc1N1CCN(C2CCN(Cc3ccc(Br)cc3)CC2)CC1	none
Cc1cccc(NC(=O)CN(c2cccc(Cl)c2Cl)S(C)(=O)=O)c1	none
CCS(=O)(=O)N1CCN(C2CCCCCCC2)CC1	Chlamy TAG active
CS(=O)(=O)N1CCc2cc(Br)ccc21	none
CN(C)Cc1cc(Cl)ccc1O	none
CC1CN(CC(O)COCc2ccc(Cl)cc2)CC(C)O1 (centres undefined)	none
CN(CCc1ccccc1)C1CCN(Cc2ccccc2)CC1	Chlamy TAG active
O=C1CC(N2CCC(C(O)(c3ccccc3)c3ccccc3)CC2)C(=O)N1c1ccc(F)cc1 (centres undefined)	Chlamy TAG active
O=C(Nc1ccc(F)cc1)c1cccc(Cl)c1Cl	none
COc1cc(CN2CCN(Cc3cccc([N+](=O)[O-])c3)CC2)cc(OC)c1OC	none
Cc1ccc(C(=O)N2CCC(C(=O)O)CC2)cc1	none
COc1ccc(Cl)cc1S(=O)(=O)NCc1cccnc1	none
Clc1cc(Br)ccc1OCCCCN1CCCC1	none
Cc1ccc(OCCCN2CCCCC2)c(C)c1	none
O=C(O)c1cc(S(=O)(=O)N2CCCCC2)c(Cl)cc1Cl	none
COc1ccccc1C(CC#N)C1CCOC(C)(C)C1 (centres undefined)	none
C#CCN1C(=O)C(O)(CC(=O)c2ccccc2[N+](=O)[O-])c2ccccc21 (centres undefined)	none
O=C(NC1CCN(Cc2ccccc2)CC1)c1sc2ccccc2c1Cl	none
O=C1CC(=O)NC(SCc2c(Cl)cccc2[N+](=O)[O-])=N1	none
O=[N+]([O-])c1ccccc1OCCCN1CCOCC1	none
COc1ccc(OCC(=O)Nc2cc(OC)c(OC)cc2C(=O)O)cc1	none
c1ccc(COc2ccc(OCCCCN3CCOCC3)cc2)cc1	none
O=C(CCSc1ccccc1)Nc1cccc(F)c1	none
Clc1ccc(OCCOCCN2CCOCC2)cc1Cl	none
Brc1ccc(OCCCn2ccnc2)cc1	none
Cc1c(NS(=O)(=O)c2cccs2)c(=O)n(-c2ccccc2)n1C	none
NC(=O)C1CCN(C(=O)c2ccc(CN3CCc4ccccc4C3)cc2)CC1	none
Cc1cc(OCC(O)CN2CCN(c3ccccc3)CC2)ccc1C(C)C (centres undefined)	none
